Only a selection was taken, and hits are over-represented in it overall.
TTR transcr act: TTR transcription activators in neuroblastoma reporter cells, primary screen, cell-based, luminescence, SH-SY5Y, TTR promoter Gaussia luciferase | 100% = recombinant luciferase protein wells | activation, % at 16.7 µM | AID 1117267, 2014 | hit rate 1.3% among 92,000;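 active = activation above the mean of all tested compounds plus 3 SD, cut at about 9.5% in these data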;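 note: cells exposed to compounds for one day before reading; 0% = median of all test compound wells on the plate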
TTR inh HuH7: TTR promoter reporter inhibitors in hepatoma cells, counter-screen for TTR transcription activator project, cell-based, luminescence, HuH7 hepatoma. shares compounds with TTR transcr act. HuH7 TTR promoter-Gaussia luciferase reporter. inhibition, % at 16.7 µM. hit rate 4% among 1,100;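 active = average inhibition above the solvent-only control wells' mean plus 3 SD, cut at about 15% in these data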;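 note: 0% = cells with DMSO only and 100% = cells with inhibitor control FD; inhibitors lower well luminescence so higher value means more inhibition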
TTR up confirm: TTR transcription activators, retest, confirmation, cell-based, luminescence, SH-SY5Y, triplicate; shares compounds with TTR transcr act; SHSY5Y TTR promoter Gaussia luciferase; 100% = purified Lucia enzyme wells, no cells; activation, % at 16.7 µM; 1,100 tested, under 10 active;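 active = mean activation above a set limit taken from the earlier primary screen, cut at about 11% in these data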;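 note: 0% = DMSO-treated cells and 100% = recombinant Lucia luciferase without cells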
Active calls of the source: *.

SMILES | TTR transcr act | others
O=C(NCc1ccncc1)c1nc(-c2cccs2)no1 | 7
COc1cc2ccccc2cc1C(=O)NC1CCCC1 | 0
C=CCN1C(=O)[C@H](CC(=O)NCCCC)[C@@]2(C(=O)OCC)CCCC=C12 | 0
O=C(Cc1ccc(Nc2nc3ccc(Br)cc3[nH]2)cc1)NCCc1cccs1 | -5
Cc1cccc(Nc2nc(N)c([N+](=O)[O-])c(N3CCN(C)CC3)n2)c1 | 1
OCCC#Cc1c(-c2ccsc2)sc2ccccc12 | 10.0* | TTR inh HuH7=-8;TTR up confirm=-1
Cc1ccc(OCc2nc(-c3ccccn3)no2)c(Br)c1 | 14*
Cc1ccc(Nc2n[nH]c(=S)s2)cc1F | 4
COc1cccc(C(=O)NOCc2ccc(C)cc2)c1OC | 9.7* | TTR inh HuH7=-7;TTR up confirm=-1
Cc1ccccc1CN1CCCCC(NC(=O)c2cccc(F)c2)C1=O (stereo not drawn) | -1
CC(=O)NCC(=O)N(Cc1ccco1)C1(C(=O)NC2CCCCC2)CCCCC1 | 4
CCCCNC(=O)C[C@H]1C[C@@]2(C(=O)OC)C(=C[C@H](C(C)C)O[C@@H]2C2CC2)N(CCc2ccc(OC)c(OC)c2)C1=O | 0
CN1CCC(N[C@@H](Cc2c[nH]c3ccccc23)C(=O)NCCCc2ccccc2)(C(=O)NCCc2c[nH]c3ccccc23)CC1 | 6
CCOC(=O)[C@]12CCCC=C1N(Cc1ccc(OC)cc1)C(=O)[C@@H]2CC(=O)NCCCCc1ccccc1 | 0
COc1ccc(C2CC(c3cccs3)=NN2C(=S)Nc2ccccc2)cc1OC (stereo not drawn) | 1
O=C(CNS(=O)(=O)c1ccc(C(=O)N2CCOCC2)cc1)N1CCOCC1 | 1
O=S1(=O)CCOC[C@H](Cc2ccccc2)N1Cc1cccc(F)c1 | 0
Cc1ccc(OCc2nnc(SCC(=O)O)n2-c2ccccc2)cc1 | 1
Cc1oc(-c2ccccc2)nc1CSc1nc2c(c(=O)[nH]1)CCC2 | 14* | TTR inh HuH7=-32;TTR up confirm=0
Cc1ccc(C)c(N2CCN(C(c3ccccc3)c3nnnn3C(C)(C)C)CC2)c1 (stereo not drawn) | 0
CCN(CC(=O)NC(C)C)Cc1nc2sc3c(c2c(=O)[nH]1)CCC3 | 13* | TTR inh HuH7=-20;TTR up confirm=-1
CC1(C)O[C@@H](CC(=O)O)[C@]23CO[C@H](C(=O)[C@]4(C)C2CC[C@@]2(C)[C@H](c5ccoc5)OC(=O)C5O[C@]524)[C@@H]13 (stereo partly drawn) | 22* | TTR inh HuH7=-2;TTR up confirm=1
CC(C)CNC(=O)OCc1cn(Cc2cccc(Cl)c2)nn1 | 1
COC(=O)[C@]12C[C@H](CC(=O)N3CCCC3)C(=O)N(CCc3ccc(OC)c(OC)c3)C1=C[C@H](COCc1ccccc1)O[C@@H]2C | -1
O=C(NCC(c1ccccc1)c1ccccc1)[C@H](Cc1ccccc1)NC1(C(=O)NC2CCCCC2)CCC1 | 0
SMILES | TTR transcr act | others
COC(=O)[C@@]12CCCCC3=C1N(CCC3)C(=O)[C@H]2CC(=O)NCC12CC3CC(CC(C3)C1)C2 | 0
C#CCNC(=O)C[C@@H]1C[C@]2(C(=O)OCC)CCC3=C2N(CCC3)C1=O | -2
Cc1ccc(OCC(=O)NC(=S)Nc2cccc(NC(=O)c3ccccc3)c2)cc1 | -1
Oc1ccc(Nc2ncnc3c2oc2ccccc23)cc1 | 0
Cc1ccc(-c2n[nH]c(=S)n2/N=C/c2ccncc2)cc1 | 10.0* | TTR inh HuH7=6;TTR up confirm=0
C=CCOC(=O)C1=C(C)NC(C)=C(C(=O)OCC=C)C1c1ccco1 | 0
CCOc1ccc(CCNC(=O)c2cc3ccsc3n2C)cc1OCC | -1
O=C(Nc1ccccc1)c1sc(Cl)nc1-c1ccccc1 | 0
O=C(Nc1nccs1)c1ccc2c(c1)OCO2 | 0
CC(C)c1ccc(NC(=O)O[C@@H]2CC[C@@]34CCCN3C(=O)CCC[C@H]4C2)cc1 | -2
CCc1ccc(-n2nc3ccc(NC(=O)c4ccc5c(c4)OCO5)cc3n2)cc1 | 14* | TTR inh HuH7=-2;TTR up confirm=0
C[C@@H]1CCCN1c1ccc2c(c1)O[C@H]1CCN(C1)S2(=O)=O | -3
O=C(Nc1nnc(-c2ccccc2)o1)c1nc2ccccc2s1 | 15* | TTR inh HuH7=-12;TTR up confirm=2
CC(C)Cn1c(-c2ccccc2)nc(=S)c2c1CCCC2 | 0
CCOC(=O)[C@@]12CCC3=C1N(CCC3)C(=O)[C@H](CC(=O)N1CCN(C(=O)C3CC3)CC1)C2 | -1

Compound activity: PubChem, The Scripps Research Institute Molecular Screening Center
